MBNL1-CUG inh – blocks human MBNL1 binding to CUG repeat RNA; TR-FRET MBNL1-His/biotin-(CUG)12 binding, 665/545 ratio; Potency, µM (titrated, usually from 57.5 µM), inactives show at the highest dose activity change, negative = inhibition, usual class: inhibitors; 0.036% of 280,000 active; AID 2675; active means well fitted inhibition curve with a large enough effect in the signal ratio, with a control signal flat, not every such curve was filed as active; inconclusive means small, poorly fitted or top-dose-only effect, or effect the other way, or a change in a side signal; inactive means no such curve, though single readings can be large or run the other way; the % refers to the signal ratio; further: potency means the concentration at half of the fitted maximal effect; on the % scale 0 is the no-effect control and ±100 the full control effect
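Ratiometric TR-FRET (665 over 545 nm, excitation 340 nm) tracks disruption of MBNL1-His/biotin-(CUG)12 complex after 60 min at room temperature, with compounds at 92 nM to 58 uM final.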
Rango complex inh – Rango-importin beta binding inhibition; Potency, µM (titrated, usually from 92.2 µM), without a hit: at the highest dose inhibition of complex formation; AID 540263; 0.031% of 340,000 active; Rango CFP/YFP FRET sensor + importin beta, 45 min; Q14974;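 further: potency means the concentration at half of the fitted maximal effect; 0% = DMSO wells and 100% = buffer wells lacking importin beta; nearly all actives have a fitted effect of over 15% in size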
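Inhibition scored from the CFP 486 nm/YFP 530 nm FRET ratio 45 min after adding 0.125 microM importin beta to 50 nM Rango biosensor preincubated 5 min with compound (room temperature, PBS with DTT, Tween-20, BSA). No-importin wells as positive control.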
Rango release inh – inhibition of RanGTP-driven Rango-importin beta dissociation; 0.071% of 340,000 active; Potency, µM (doses to about 46.1 µM), for the others: at the top dose activity change, negative = inhibition; O95149+P62826; Biochemical FRET Rango-importin beta, RanGTP-induced dissociation; further: potency means the concentration at half of the fitted maximal effect; % of control where 0% means no effect; nearly all actives have a fitted effect of over 45% in size
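Compounds sat 5 min at room temperature with 0.1 uM Rango biosensor plus 0.25 uM importin beta, then FRET pre-read. RanGTP-RCC1 (0.6 uM Ran, 2mM GTP, 0.2 uM RCC1) added for 45 min, and the CFP/YFP post-read measured blocked complex dissociation.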
ClpP mod – qHTS Assay for Activators of ClpP. ATP-dependent Clp protease proteolytic subunit (Bacillus subtilis (strain 168)), P80244. purified B. subtilis ClpP, FRET peptide cleavage, 20 min. Potency, µM (highest dose often 57.5 µM), for the others: at the highest dose activity change, negative = active. 1.9% of 340,000 active. AID 651965, 2013; active means well fitted falling curve with a large enough effect; inconclusive means small, poorly fitted or top-dose-only effect; inactive means no such curve, though single readings can be large or run the other way; further: potency means the concentration at half of the fitted maximal effect; the source files actives as falling curves though it sought activators and does not explain the sign; nearly all actives have a fitted effect of over 65% in size
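Purified B. subtilis ClpP, 10 microg/mL final in Tris/HCl pH8 with KCl, BSA, glycerol and Tween-20, cleaved an Abz/nitrotyrosine-quenched decapeptide. Fluorescence (ex 320, em 430) was read at 0 and 20 min at room temperature. Delta was normalized to 5.8 microM ADEP and DMSO/no-enzyme controls.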
CBFb-RUNX1 inh – CBF-beta/RUNX1 interaction disruption. Q01196+Q13951. AlphaScreen CBFb-His/RUNX1-biotin binding, biochemical. Potency, µM (series often up to 59.8 µM), inactives show at the top dose activity, negative = inhibition, most hits filed as inhibitors. 230,000 tested, under 10 active; active means well fitted curve in the direction sought with a large enough effect; inconclusive means small, poorly fitted or top-dose-only effect, or effect the other way, or another doubt; inactive means no such curve, though single readings can be large or run the other way; further: % of control where 0% means no effect
Target sequence (Q01196 whole entry, looked up): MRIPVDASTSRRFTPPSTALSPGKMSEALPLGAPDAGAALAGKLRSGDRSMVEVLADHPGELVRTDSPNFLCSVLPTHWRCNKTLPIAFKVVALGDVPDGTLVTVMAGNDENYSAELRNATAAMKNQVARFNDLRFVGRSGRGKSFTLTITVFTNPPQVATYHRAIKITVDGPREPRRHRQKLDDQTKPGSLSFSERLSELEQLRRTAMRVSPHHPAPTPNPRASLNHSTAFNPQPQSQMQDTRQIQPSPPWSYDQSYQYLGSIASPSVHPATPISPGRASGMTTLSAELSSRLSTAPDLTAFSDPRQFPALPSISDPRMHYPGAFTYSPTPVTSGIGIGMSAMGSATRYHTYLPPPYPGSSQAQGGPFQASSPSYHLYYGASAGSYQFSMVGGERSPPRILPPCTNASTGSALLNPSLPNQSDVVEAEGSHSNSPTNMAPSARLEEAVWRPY
Target sequence (Q13951 whole entry, looked up): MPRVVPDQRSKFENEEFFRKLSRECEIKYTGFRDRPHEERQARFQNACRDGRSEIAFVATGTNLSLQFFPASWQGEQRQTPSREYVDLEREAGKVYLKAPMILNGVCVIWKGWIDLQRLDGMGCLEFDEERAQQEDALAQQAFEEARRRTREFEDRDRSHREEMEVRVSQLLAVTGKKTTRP
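Proteins preincubated together for 20 min at RT before compound addition; 15 min later, nickel and streptavidin beads were added and left 90 min prior to AlphaScreen measurement.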
An asterisk follows results filed as active; ! = not confirmed by another sample; [ ] = another dose, or the depositor's remark. Many of the other results were omitted from the sample, so hits are more common in it than they were. Unless noted, the call rests on the fitted dose curve.

What do the screens show for `CNS(=O)(=O)c1cccc(C(=O)OCC(=O)Nc2ccc(-c3nc4ccc(C)cc4s3)cc2)c1`?
MBNL1-CUG inh: 12%; Rango complex inh: inconclusive; Rango release inh: inconclusive; CBFb-RUNX1 inh: -2%

Results for CC1CC(C)CN(c2oc(-c3ccccc3F)nc2C#N)C1 (stereo unspecified) ?
MBNL1-CUG inh: -2%; Rango complex inh: -2%; Rango release inh: -15%; ClpP mod: 0%

What do the screens show for `Nc1ncnc2c1ncn2[C@@H]1O[C@H](COP(=O)(O)OP(=O)(O)O)[C@@H](O)[C@H]1O`?
CBFb-RUNX1 inh: 0%

What do the screens show for `C=C[C@@]1(C)CC[C@H](O)[C@H]2C(=O)CCC[C@@H]21`?
CBFb-RUNX1 inh: -2%

Results for O=C(Nc1cccnc1Cl)c1cnn2c1NC(=C1CC1)C=C2C(F)F ?
ClpP mod: 176%

Results for COCC(=O)Nc1cccc(-c2nc3cccnc3s2)c1 ?
ClpP mod: 5%

What do the screens show for `C/C(=N\NC(=O)c1c(Cl)c(C)nn1C)c1ccc(NC(=O)COc2ccc(Cl)cc2C)cc1`?
MBNL1-CUG inh: -5%; Rango complex inh: 0%; Rango release inh: -4%; ClpP mod: 25µM*; CBFb-RUNX1 inh: -2%

What do the screens show for `COc1ccc(/C=N/NC(=O)c2ccccc2OC)cc1COc1ccc(C)cc1`?
MBNL1-CUG inh: -8%; Rango complex inh: 2%; Rango release inh: -3%; ClpP mod: 25µM*

What do the screens show for `CCC(C)NC(=O)Cn1c(=O)n(Cc2ccc(C(=O)NCCCOC)cc2)c(=O)c2ccccc21` (stereo unspecified)?
ClpP mod: -16%

How did COCc1nc(-c2ccc(-c3ccc(C)cc3)nc2OC)no1 do in these assays?
MBNL1-CUG inh: 6%; Rango complex inh: -5%; Rango release inh: -12%; ClpP mod: 35µM*; CBFb-RUNX1 inh: 16%

What do the screens show for `FC(F)(F)COc1ccc(-c2nnc(SCc3ccccc3)o2)cn1`?
Rango complex inh: 8%; Rango release inh: 19%; ClpP mod: 18µM*; CBFb-RUNX1 inh: 3%

How did CCCCn1c(NCc2ccccc2NS(=O)(=O)c2ccc(C)cc2)nc2ccccc21 do in these assays?
MBNL1-CUG inh: -6%; Rango complex inh: 0%; Rango release inh: -19%; ClpP mod: -3%; CBFb-RUNX1 inh: -3%

What do the screens show for `Cn1c(C(=O)NCc2cccs2)cc2oc3ccccc3c21`?
MBNL1-CUG inh: -11%; Rango complex inh: 3%; Rango release inh: 0%; ClpP mod: 32µM*; CBFb-RUNX1 inh: -14%

What do the screens show for `CN(C)c1cccc(C(=O)Nc2nc3ccc(S(=O)(=O)N4CCCC4)cc3s2)c1`?
ClpP mod: -11%

Results for COC(=O)Cn1ncc2c3ccccc3n(C)c2c1=O ?
MBNL1-CUG inh: -5%; Rango complex inh: 8%; Rango release inh: 14%; ClpP mod: 14µM*; CBFb-RUNX1 inh: 5%

How did CCOc1nc(NC(=O)NS(=O)(=O)Oc2ccccc2)nc(-c2ccccc2)n1 do in these assays?
ClpP mod: -1%

How did CCOc1ccc(Nc2oc(-c3ccc(COc4ccccc4C)o3)nc2C#N)cc1 do in these assays?
ClpP mod: 35%

Results for CCN(CC)C(=O)c1c([N+](=O)[O-])c(C(C)(C)C)nn1C ?
MBNL1-CUG inh: 1%; Rango complex inh: 2%; Rango release inh: -10%; ClpP mod: 25µM*; CBFb-RUNX1 inh: -1%

What do the screens show for `CCOC(=O)c1ccc(Nc2nc(N)c3cc(OC)c(OC)cc3n2)cc1`?
MBNL1-CUG inh: -10%; Rango complex inh: 6%; Rango release inh: 8%; ClpP mod: 32µM*!

Results for O=S(=O)(c1ccc(N2CCOCC2)nc1)N1CCOCC1 ?
MBNL1-CUG inh: -1%; Rango complex inh: 8%; Rango release inh: 2%; ClpP mod: -5%; CBFb-RUNX1 inh: -8%

How did COc1ccc(C2C(C(=O)Nc3ccccc3)=C(C)Nc3nc(-c4ccccc4Cl)nn32)cc1OC (stereo unspecified) do in these assays?
ClpP mod: 0%

What do the screens show for `CN1CCN(S(=O)(=O)c2ccc(NC(=O)c3cccs3)cc2)CC1`?
MBNL1-CUG inh: 1%; Rango complex inh: 0%; Rango release inh: 1%; ClpP mod: -1%; CBFb-RUNX1 inh: 0%

What do the screens show for `Cc1ccccc1NC(=O)c1c(C)oc2ccc(O)c(CN3CCOCC3)c12`?
ClpP mod: -1%

What do the screens show for `COCCn1nnnc1CN(Cc1ccco1)Cc1cc2cc3c(cc2[nH]c1=O)OCO3`?
MBNL1-CUG inh: 2%; Rango complex inh: inconclusive; Rango release inh: inconclusive; ClpP mod: 28µM*; CBFb-RUNX1 inh: 0%

How did COc1ccc(-c2nc(C#N)c(N3CCN(c4ccccc4)CC3)o2)cc1 do in these assays?
MBNL1-CUG inh: -7%; Rango complex inh: -3%; Rango release inh: 10%; ClpP mod: 5%; CBFb-RUNX1 inh: -9%

What do the screens show for `COC(=O)c1[nH]c2cccc(OC)c2c1NC(=O)CCN1CCC(C)CC1`?
MBNL1-CUG inh: 5%; Rango complex inh: -4%; Rango release inh: -2%; ClpP mod: 25µM*; CBFb-RUNX1 inh: 3%

How did O=C(NCc1ccccc1)C1c2ccccc2OCC(=O)N1Cc1ccccc1 (stereo unspecified) do in these assays?
ClpP mod: 0%

Results for O=C(Nc1ccc2nc(SCC(=O)N3CCCc4ccccc43)sc2c1)c1cccc(Cl)c1 ?
ClpP mod: 14µM*

What do the screens show for `CCCOc1ccc(CNC(=O)c2cc3oc4ccccc4c3n2C)cc1`?
ClpP mod: 4%

What do the screens show for `CCOc1ccc(NC(=O)CCCN2C(=S)NC(C)(C)CC2C)cc1` (stereo unspecified)?
Rango complex inh: -4%; Rango release inh: -8%; ClpP mod: 28µM*; CBFb-RUNX1 inh: -6%

Results for O=c1[nH]c2cc(Cl)ccc2c(O)c1-c1cccc(Oc2ccccc2)c1 ?
Rango complex inh: 0%; Rango release inh: -3%; ClpP mod: -17%; CBFb-RUNX1 inh: 2%

Bioassay records: PubChem BioAssay, National Center for Advancing Translational Sciences (NCATS)
